Assays:
Conditions in all cases: concentration: 1 μM, replicates: in singlicate; n = 1
[1] = system: RIPK2
[2] = system: RIPK4
[3] = system: RIPK5
[4] = system: ROCK1
[5] = system: ROCK2
[6] = system: ROS1
[7] = system: RPS6KA4(Kin.Dom.1-N-terminal)
[8] = system: RPS6KA4(Kin.Dom.2-C-terminal)
[9] = system: RPS6KA5(Kin.Dom.1-N-terminal)
[10] = system: RPS6KA5(Kin.Dom.2-C-terminal)
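Further: KINOMEscan kinase panel screen.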

SMILES	%Inh [1] [%]	%Inh [2] [%]	%Inh [3] [%]	%Inh [4] [%]	%Inh [5] [%]	%Inh [6] [%]	%Inh [7] [%]	%Inh [8] [%]	%Inh [9] [%]	%Inh [10] [%]
CN1C(=O)C(Nc2cc(Cl)c(O)c(Cl)c2)=C(c2ccc(Cl)cc2)C1=O [SB-404321]	0	32	0	6	0	0	0	0	0	0
COC(=O)c1c(-c2ccccc2)c2cc(Br)ccc2c(=O)n1Cc1ccc(NC(=O)CCC(=O)O)cc1	12	20	21	8	0	0	0	9	23	0
Cc1cc(Nc2nc(-c3cccc(C)n3)nc3ccccc23)ccn1 [GW872411]	14	0	0	27	0	0	2	0	0	16
CCC(=O)c1c(-c2ccccc2)c2cc(Cl)ccc2c(=O)n1Cc1cc(C(=O)NC2CC2)n(C)n1	0	0	18	11	0	0	0	6	15	1

From paper PMC5540273 (PLoS ONE, 2017)
